# Results published in PubChem BioAssay AID652040 (Broad Institute, 2013).
# Entries with a potency or affinity are not part of this list. The source made the active and inactive calls.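 How the source made its calls: active means falling luciferase signal whose fitted half-maximal concentration is at most twice the top tested dose; inconclusive means flat inhibition between 30 and 70% or a poor curve fit; inactive means the rest.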
# Assay: off-target signal loss in HeLa-CEM21 co-culture – HeLa F-luc CTL cells, cherry-picked, counter-screen for HIV-1 Env fusion inhibitor project, dose response (AID 652040);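 further: 0% = median of neutral control wells and -100% = doxycycline 40 µg/mL wells; more negative values mean stronger loss of luciferase signal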
# Settings: HeLa-F-luc CTL cells with CEM21, firefly luciferase counterscreen; series mostly up to 35 µM; activity change, negative = inhibition: at the top concentration
row,Compound,"activity change, negative = inhibition"
1,CCc1nc2ccccc2c(C(=O)OCC(=O)Nc2cccc(S(=O)(=O)N3CCOCC3)c2)c1C,-14.7% (inactive)
2,CCc1ccc(Nc2n[n+](-c3ccccc3)c(-c3c(Cl)cccc3Cl)s2)cc1,9% (inactive)
3,Cc1cccc(C)c1NC(=O)N1CCN(c2nc3ccccc3s2)CC1,-17.5% (inactive)
4,O=C(Nc1nc(-c2ccc3c(c2)OCO3)cs1)c1ccncc1,21.9% (inactive)
5,COc1ccc(CCN(Cc2cccs2)S(=O)(=O)c2ccc(-n3cnnn3)cc2)cc1OC,-12.3% (inactive)
6,COc1ccc(S(=O)(=O)NNC(=O)C2Cc3c(ccc4ccccc34)O2)cc1 (centres undefined),-2.1% (inactive)
7,Cn1c(=O)c2c(nc(NCCc3ccccc3)n2Cc2ccccc2)n(C)c1=O,23.5% (inactive)
8,c1ccc2c(c1)ncn2CCCCOc1ccc2c(c1)CCC2,8.22% [at 16 µM] (inactive)
9,O=C(c1ccccc1)N1CCN(c2ncnc3sc4c(c23)CCC4)CC1,-6.45% (inactive)
10,COc1ccc(N2CCn3c2nc2c3c(=O)n(CCCc3ccccc3)c(=O)n2C)c(OC)c1,-6.64% [at 16 µM] (inactive)
11,Nc1c(S(=O)(=O)c2ccccc2)cnc2c(-c3ccc(F)cc3)cnn12,-1.17% (inactive)
12,COC(=O)[C@@]12CCCN1[C@H](c1ccc(-c3ccc(F)cc3)c(OC)c1)[C@H]1C(=O)N(C)C(=O)[C@H]12,2.62% (inactive)
13,O=c1c2ccccc2nnn1CSc1nnc(COc2ccc(Cl)cc2)n1Cc1ccco1,26.2% [at 16 µM] (inactive)
14,C=CC[n+]1c(-c2ccc(C)cc2)csc1NNC(=O)Nc1ccccc1,-1.26% [at 16 µM] (inactive)
15,COc1ccc2c(C)nc(Nc3nc(C)c(C)c(=O)[nH]3)nc2c1,156% [at 16 µM] (inactive)
16,O=C(COC(=O)c1cc(S(=O)(=O)N2CCOCC2)ccc1O)NCc1ccc2c(c1)OCO2,6.65% (inactive)
17,COC(=O)[C@]12CCCCC=C1N(Cc1ccco1)C(=O)[C@H](CC(=O)NCCc1ccccc1OC)C2,52.6% (inactive)
18,COc1cc(-c2cc(OC)c(O)c(OC)c2)cc(OC)c1O,3% (inactive)
19,COC(=O)[C@H](Cc1ccccc1)NC(=O)Cn1cnc(C(=O)Nc2ccc(C)c(C)c2)n1,21.9% (inactive)
20,Cc1ccc2[nH]c3c(N4CCN(Cc5ccccc5)CC4)ncnc3c2c1,7.7% (inactive)
21,CSc1ncccc1C(=O)OCC(=O)Nc1ccc(C)c(S(=O)(=O)N2CCOCC2)c1,0.54% (inactive)
22,Cc1oc(-c2ccccc2F)nc1CN1CCC(C(=O)NCCC2=CCCCC2)CC1,-1.68% (inactive)
23,CC(=O)C1=C(C)NC(=S)NC1c1ccccc1 (centres undefined),7.35% (inactive)
24,COc1ccc(/C=C/c2nc(S(=O)(=O)c3ccccc3)c(NCCCN(C)C)o2)cc1OC,15.6% [at 16 µM] (inactive)
